# The entries come from a sample that favours hits as a whole.
# Methyltransferases: Primary Screen for Target Class Profiling of Small Molecule Inhibitors of Methyltransferases; purified enzyme, MTase-Glo SAH luminescence; hits give low values; 25,000 tested, 3.9% active; calls only at 40 µM; call rule not given here
#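 Each enzyme was assayed with SAM and its substrate. SAH formation detected by MTase-Glo luminescence; single-point 40 uM screen[…].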
# MTase-Glo ctr: inhibits MTase-Glo coupling enzymes without methyltransferase; 180 tested, 6% active; Potency, µM (top dose mostly 57.3 µM), inactives show at the top dose activity change, negative = inhibition, usual class: inhibitors; AID 1745851; shares compounds with Methyltransferases; MTase-Glo coupled enzymes, SAH conversion luminescence, no MTase; active = well fitted inhibition curve with a large enough effect; also: potency is read from the fitted curve at half-maximal effect
# An asterisk follows results filed as active; i = inactive; ? = inconclusive; + = active, no number; [ ] = remark or other dose. % is scaled to controls: 0 for no effect and ±100 for the full control effect.
SMILES,Methyltransferases,others
COc1cccc(CSc2nnc3n(Cc4ccccc4)c(=O)c4ccc(C(=O)NC(C)C)cc4n23)c1,i,
Cc1ccc2nc(CO[C@H]3CN(C4CCN(C)CC4)C[C@H]3F)[nH]c2c1,i,
Cc1ccc(CN2CC[C@H](c3nc4ccc(C)cc4[nH]3)C2)cc1,i,
COc1ccc(CN2C(=O)c3cc4ccc(OC)cc4n3CC2(C)C(=O)NC2CCCC2)cc1 (configuration not stated),i,
Cn1c(=O)c2ccc(C(=O)NC3CCCCC3)cc2n2c(=O)n(CC(=O)c3ccc(Cl)cc3)nc12,i,
c1ccc(-c2cc3c(cn2)NCCN(CC2CC2)C3)cc1,+,MTase-Glo ctr=2.8%[114 µM]
CN(C)CC1(O)CCC2(CCN(C(=O)c3cccn3C)CC2)CC1,+,MTase-Glo ctr=5.41µM*
COCCN1CCCC(c2[nH]ccc2C(=O)NCCc2nc3ccccc3[nH]2)C1 (configuration not stated),i,
O=C(CC1CCCC1)N1CCC(Nc2cccnc2)C1 (configuration not stated),+,MTase-Glo ctr=-6.4%
Cc1cccc(CN2CCCC(C(=O)Nc3cccc(-n4cccn4)c3)C2)n1 (configuration not stated),i,
COc1nccc(N2CCC(CC(=O)N3CCN(C(C)=O)CC3)CC2)n1,i,
Cc1cnc(CCNC(=O)c2ccc(C#N)cc2)n1C1CC1,i,
O=C(c1ccc(C2CCCNC2)cc1)N1CCN(c2ccncc2)CC1 (configuration not stated),+,MTase-Glo ctr=-3.3%
Cc1ccc(Cn2c(=O)c3ccccc3n3c(CCC(=O)N4CCN(c5cc(C)ccc5C)CC4)nnc23)cc1,i,
Cc1noc2c(NCCCn3ccnc3)cc(-c3ccccn3)nc12,i,
COc1ccc(-c2cc3n(n2)CC(C)(C(=O)NCc2ccccc2)N(CCc2ccc(Cl)cc2)C3=O)cc1 (configuration not stated),i,
COc1cccc(CNC(=O)c2cc3n(n2)CC(C)(C(=O)NCCC(C)C)N(C)C3=O)c1 (configuration not stated),i,
Cc1noc(C)c1-c1cc2c(cc(C)n2C)c(N2CCN(c3ccccn3)CC2)n1,i,
O=C1c2cc3sccc3n2CC(C(=O)NC2CCCCCC2)(c2ccccc2)N1Cc1cccc(F)c1 (configuration not stated),i,
Cc1cc(C)cc(NC(=O)Cn2nc3n(C)c(=O)c4ccc(C(=O)NC5CCCCC5)cc4n3c2=O)c1,i,
COc1ccc(N2C(=O)c3cc4sccc4n3CC2(C)C(=O)NC2CCCCCCC2)cc1OC (configuration not stated),i,
Cn1ncc2c(N3CCN(S(N)(=O)=O)CC3)nc(C3CCCC3)nc21,+,MTase-Glo ctr=?
CCCC1c2ccc(C)n2CCN1C(=O)Nc1ccc(F)c(Cl)c1 (configuration not stated),i,
CC(=O)Nc1cccc(-c2ccnc(-c3nnc(C)n3Cc3ccccc3)c2)c1,i,
O=C1COc2ccc(-c3cccc(O)c3)nc2CN1Cc1ccc(C(F)(F)F)cc1,+,MTase-Glo ctr=1.9%[85.7 µM]
SMILES,Methyltransferases,others
Cc1noc2c(NC3CCN(C)CC3)cc(-c3cccs3)nc12,+,MTase-Glo ctr=4.6%[85.7 µM]
CC1CCC(NC(=O)C2(C)Cn3c(cc4sccc43)C(=O)N2Cc2ccco2)CC1 (configuration not stated),i,
O=C(CC1CCCC1)N1CCC(c2noc(-c3cnccn3)n2)C1 (configuration not stated),i,
CC(=O)Nc1cccc(-c2cc3c(cn2)CN(Cc2ccccc2)CCN3)c1,+,MTase-Glo ctr=-1.7%[85.7 µM]
CCOC(=O)c1cc2n(n1)CC(C)(C(=O)NC1CCCC1)N(c1ccc(C)cc1Cl)C2=O (configuration not stated),i,
Cc1ccc(-c2ncccc2CNS(=O)(=O)c2ccc(C#N)cc2)cc1,i,
COc1ccc(CNc2cc3c(cn2)CN(C)CCN3)cc1OC,+,MTase-Glo ctr=0.0%[85.7 µM]
CCCNC(=O)NCCc1ncc(C)n1CC1CC1,i,
COc1cccc(NC(=O)CSc2nnc3[nH]c(=O)c(C)nn23)c1,i,
Cc1cnc(C(=O)NCCc2ccc(S(=O)(=O)NC(=O)NC3CCCCC3)cc2)cn1,i,
COC(=O)c1nc(NC(=O)Cn2nc3c(cc2=O)CCCC3)sc1C(C)C,+,MTase-Glo ctr=-1.1%
COc1ccc(CCN2C(=O)c3cc4occc4n3CC2(C)C(=O)NC2CCC(C)CC2)c(OC)c1 (configuration not stated),i,
CC1(C(=O)NC2CCCCCC2)Cn2c(cc3occc32)C(=O)N1CCN1CCCCCC1 (configuration not stated),i,
CCN1c2cc(C(=O)NCCc3ccccc3)ccc2C(=O)N2CCCCC21 (configuration not stated),i,
CC1CCCC(NC(=O)C2(C)Cn3c(cc4occc43)C(=O)N2Cc2cccc(Cl)c2)C1C (configuration not stated),i,
Cn1c(=O)c2ccc(C(=O)NC3CCCC3)cc2n2c(=O)n(Cc3ccc(N4CCCC4=O)cc3)nc12,i,
Cn1c2c(c3ccccc31)C(C(=O)NCc1ccccc1)N(C1CCCCCC1)C(=O)CS2 (configuration not stated),i,
COc1ccc2cc3n(c2c1)CC(C)(C(=O)NCC1CCCO1)N(Cc1cccnc1)C3=O (configuration not stated),i,
CCOc1ccc(-c2ccnc(NC[C@@H]3CCCO3)n2)cc1C(=O)O,i,
CC(C)CNC(=O)c1ccc2c(=O)n(C(C)C)c3nn(CC(=O)Nc4ccccc4Cl)c(=O)n3c2c1,i,
Cc1ccc2nc(CN(C)C(=O)C3CCC(=O)N(C4CCCCCC4)C3)[nH]c2c1 (configuration not stated),+,MTase-Glo ctr=-1.2%
Cc1cnc(C2CC2)n1C1CCCN(C(=O)c2ccoc2)C1 (configuration not stated),i,
CCCN1C(=O)c2c(C(=O)NCc3ccc(CC)cc3)ncn2CC1(C)C(=O)NCc1ccc(C)cc1 (configuration not stated),i,
Nc1nc(NCc2ccc(N3CCCC3=O)cc2)cc(C2CC(O)C2)n1 (configuration not stated),i,
CC(C)c1ccc(CNC(=O)c2ccc3c(=O)nc4c(-c5ccccc5)n[nH]n4c3c2)cc1,i,
SMILES,Methyltransferases,others
CCCCCNC(=O)c1ccc2c(=O)nc3c(-c4cccc(F)c4)n[nH]n3c2c1,i,
Cn1cccc1C(=O)N1CC[C@H](CO)[C@H](NC(=O)C2CC2)C1,i,
CC1CCCN1C(=O)c1cc(-c2ccc(C(F)(F)F)cc2)nc2c1cnn2C (configuration not stated),i,
Cc1cnc(CCNC(=O)Nc2ccc3c(c2)OCCO3)n1C1CCC1,+,MTase-Glo ctr=-3.8%
O=C(CC1CCOCC1)N1CCN(c2ncccn2)CC1,i,
O=C(N[C@H](c1ccccc1)C1CC(O)C1)c1ccc(-n2cccn2)cc1 (some centres not stated),i,

# Source: PubChem
